The campaign covered roughly 86,000 compounds. About 1,200 (1.4%) were called active. No stated cut-off is given here; in the data, active means activity above about 200%; inactive means the rest. Shown is part of a subset that was picked to be rich in actives.

Chain of Estrogen receptor (Homo sapiens) (P03372 whole entry, looked up, the tested form may be a part): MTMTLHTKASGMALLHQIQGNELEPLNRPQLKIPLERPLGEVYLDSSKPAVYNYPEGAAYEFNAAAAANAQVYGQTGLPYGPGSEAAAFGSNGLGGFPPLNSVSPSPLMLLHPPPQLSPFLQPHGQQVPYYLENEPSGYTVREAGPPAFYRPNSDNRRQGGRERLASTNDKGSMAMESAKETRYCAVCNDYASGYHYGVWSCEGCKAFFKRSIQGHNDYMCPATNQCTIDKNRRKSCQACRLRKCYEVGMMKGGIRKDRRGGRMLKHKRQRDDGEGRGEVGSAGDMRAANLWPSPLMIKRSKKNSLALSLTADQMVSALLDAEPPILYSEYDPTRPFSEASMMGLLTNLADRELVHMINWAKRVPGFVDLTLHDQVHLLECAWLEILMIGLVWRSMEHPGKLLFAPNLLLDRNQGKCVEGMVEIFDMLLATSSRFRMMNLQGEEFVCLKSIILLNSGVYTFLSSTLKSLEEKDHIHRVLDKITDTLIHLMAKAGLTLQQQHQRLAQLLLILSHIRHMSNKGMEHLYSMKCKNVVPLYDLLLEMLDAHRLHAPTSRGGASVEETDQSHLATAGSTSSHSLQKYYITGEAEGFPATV

This assay concerns the target Estrogen receptor (Homo sapiens) (UniProt P03372). Kind of assay: ERα coactivator recruitment potentiators – biochemical, TR-FRET, ERα LBD, low estradiol, primary screen (AID 639).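 Further: binding measured in presence of low estradiol as agonist stimulus; 0% = peptide alone without receptor and 100% = receptor with peptide.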 To be noted: TR-FRET ERalpha-LBD/SRC-Cy5 coactivator binding, 2 h; at 25.6 µM; hits give high values; 100 = basal binding, no effect.
`Cc1cc(C)nc(N2CCN(c3ncnc4c3oc3ccccc34)CC2)n1`: the coactivator binding (% of control) is 144% (inactive). The figure for `CCn1c(SCC(=O)NCC2CCCO2)nc2cc(S(=O)(=O)N3CCCCC3)ccc21` (stereo unspecified) is 88.2% (inactive). For `Cc1ccc(-n2nc3cc(Cl)c(NC(=O)c4ccco4)cc3n2)cc1`, the coactivator binding (% of control) was 112% (inactive). Next, `COc1ccc(NC(=O)CC2COc3ccccc3O2)c(OC)c1` (stereo unspecified): 104% (inactive); `CCN1C(=O)/C(=C\N2CCN(c3ccccc3)CC2)SC1=S`: 289% (active). Take `COc1ccc(C(=O)Cn2nnc(-c3ccc(N4CCOCC4)cc3)n2)cc1OC`: the coactivator binding (% of control) was 240% (active). In the case of `CCOC(=O)CN(Cc1ccc(OC)c(OC)c1)S(=O)(=O)c1ccc(OC)cc1`, the coactivator binding (% of control) is 114% (inactive).

Regarding `COCCn1c(=S)[nH]c2cc(C(=O)NCCc3ccc(OC)c(OC)c3)ccc2c1=O`, the coactivator binding (% of control) is 179% (inactive).

`CCOC(=O)c1cnc(SCC(=O)Nc2cccc(OC)c2)nc1N`: the coactivator binding (% of control) was 113% (inactive).

For the compound `CCOC(=O)c1cnc(-n2nc(C)cc2C)nc1Nc1cccc(C(C)=O)c1`, the coactivator binding (% of control) is 868% [fluorescence artefact?] (active). For the compound `COc1ccc(OC(C)C(=O)Nc2cccnc2)cc1` (stereo unspecified), the coactivator binding (% of control) was 102% (inactive). Next, `Cn1c(C(=O)NCCc2ccsc2)cc2c(=O)n(C)c3ccccc3c21`: 278% (active); `O=C(Nc1nncs1)c1cccc(S(=O)(=O)N2CCCCC2)c1`: 91.9% (inactive); `Cc1cccc(C)c1NC(=O)CSc1nnc(-c2ccccc2)n1Cc1ccc2c(c1)OCO2`: 98.5% (inactive). The figure for `c1ccc(-c2noc(-c3cccs3)n2)nc1` is 118% (inactive).

Regarding `CC(=NCc1ccco1)c1c(C(F)(F)F)[nH]n(-c2nc3ccccc3s2)c1=O`, the coactivator binding (% of control) was 109% (inactive). Next, `O=C(NCc1ccco1)c1cc(-c2cccnc2)nc2ccc(Cl)cc12`: 128% (inactive); `CSc1nc(N)c(C#N)c(-c2ccccc2Cl)c1C#N`: 214% [fluorescence artefact?] (active). Next, `CC(=O)c1ccc(-n2nnnc2SCC(=O)N2CCN(C(=O)c3ccco3)CC2)cc1`: 102% (inactive). The figure for `CN(C)c1ccc(CNC2C3CC4CC(C3)CC2C4)cc1` (stereo unspecified) is 105% (inactive). Regarding `CCOC(=O)c1cnc(-n2nc(C)cc2C)nc1-n1nc(C)cc1C`, the coactivator binding (% of control) was 116% (inactive).

`N=c1c2c3c(sc2nc2n1CCCCC2)CCCC3`: the coactivator binding (% of control) was 113% (inactive). Regarding `CCCCCN1CC(O)=C(c2nc(-c3ccc(Cl)cc3)cs2)C1=N`, the coactivator binding (% of control) is 293% [fluorescence artefact?] (active). Next, `CC1CCCC(C)N1CCCNC(=O)c1cc2c(=O)n(C)c3ccccc3c2n1C` (stereo unspecified): 74.4% (inactive); `CCOc1ccc(NC(=O)C2CCCN(C(=O)Nc3ccccc3)C2)cc1` (stereo unspecified): 106% (inactive); `CNC(=S)N1N=C(c2ccccc2)CC1c1ccc(Br)cc1` (stereo unspecified): 171% (inactive).

Regarding `CCSc1nnc(NC(=O)c2ccc(C)cc2)s1`, the coactivator binding (% of control) is 95.5% (inactive). For `CSc1nnc2c(n1)OC(c1ccsc1)N(C(C)=O)c1ccccc1-2` (stereo unspecified), the coactivator binding (% of control) was 348% (active).

As for `Nn1cnnc1N/N=C/c1cc([N+](=O)[O-])c(Cl)cc1Cl`, the coactivator binding (% of control) is 600% [fluorescence artefact?] (active).

Take `COc1ccc(-c2nnc(SCC(=O)c3ccc4c(c3)OCCO4)o2)cc1`: the coactivator binding (% of control) is 335% [fluorescence artefact?] (active). Next, `Cc1cc(Cl)c(S(=O)(=O)N(C)C)cc1OCC(N)=O`: 103% (inactive). With `O=C(Oc1ccc(-c2nc(-c3ccccn3)no2)cc1)c1ccccc1`, the coactivator binding (% of control) was 210% (active). Regarding `CCc1c(-c2ccccc2)nc(N)c(C#N)c1-c1cccs1`, the coactivator binding (% of control) is 95.7% (inactive). The figure for `CC(NC(=O)C1CCC(CNc2c(N3CCOCC3)c(=O)c2=O)CC1)c1ccccc1` (stereo unspecified) is 98.1% (inactive); for `CCOc1ccc2cc(C#N)c(SCC(=O)OC)nc2c1` it is 260% [fluorescence artefact?] (active).

For `COc1ccc(N2CCN(Cc3ccc(Br)s3)CC2)cc1`, the coactivator binding (% of control) is 108% (inactive).

As for `Cc1ccc(C)c(N2C(=O)CS/C2=N\NC(=O)c2ccccc2Cl)c1`, the coactivator binding (% of control) is 102% (inactive). For the compound `Fc1ccc(-c2ccc(-c3nn4c(-c5ccco5)nnc4s3)o2)cc1`, the coactivator binding (% of control) was 84.9% (inactive).

For the compound `O=S(=O)(NC1CCCCC1)c1ccc(F)c2ccccc12`, the coactivator binding (% of control) was 91.4% (inactive). Next, `COCCNC(=O)Cn1cc(C(=O)c2cccs2)c2ccccc21`: 102% (inactive); `Cc1ccc(C2=CSC3=NS(=O)(=O)CCN23)cc1C`: 100% (inactive); `CSc1ccc(-c2c(C#N)c(N)nc3c2c(C)nn3-c2ccccc2)cc1`: 210% [fluorescence artefact?] (active). Regarding `COc1ccc(-c2ccc(-c3noc(-c4ccncc4)n3)c(OC)n2)cc1`, the coactivator binding (% of control) was 107% (inactive). As to `CCCNC(=S)N1CCC(NC(=O)C23CC4CC(CC(C4)C2)C3)CC1`, the coactivator binding (% of control) is 108% (inactive).

Take `NC(=O)c1sc2nc3c(c(-c4ccccc4)c2c1N)CCC3`: the coactivator binding (% of control) is 80.3% (inactive). The figure for `O=C(Nc1ccc(Br)cc1)c1cccc(NC(=O)C2C3CC4OC(=O)C2C4C3)c1` (stereo unspecified) is 115% (inactive); for `COc1ccccc1N1CC(O)=C(c2nc3ccccc3s2)C1=N` it is 87.9% (inactive); for `COc1ccc(CC(=O)Nc2ccc(-c3nnc(-c4ccccc4)o3)cc2)cc1` it is 184% (inactive). `CCOc1ccc(-n2c(N)c(C(=O)NCC3CCCO3)sc2=S)cc1` (stereo unspecified): the coactivator binding (% of control) is 99.2% (inactive). The figure for `CO/N=C(/CS(=O)(=O)c1ccc(Br)cc1)c1ccc(OC)cc1` is 94.8% (inactive); for `CCc1nnc(NC(=O)CSc2nc3ccccc3c(=O)n2CCCOC)s1` it is 102% (inactive). For the compound `Cc1nc(SCC(=O)Nc2cc(C)on2)c2c3c(sc2n1)CCCC3`, the coactivator binding (% of control) was 128% (inactive). As for `Cc1cccc(N(C(=O)c2ccc(CN3CCOCC3)o2)C(C(=O)NC2CCCCC2)c2ccc(F)cc2)c1` (stereo unspecified), the coactivator binding (% of control) is 114% (inactive). In the case of `O=C(CO/N=C/c1ccccc1O)NNC(=O)c1ccccc1Cl`, the coactivator binding (% of control) is 102% (inactive). Next, `CCC(C)(C(=O)NC1CCCCC1)N(C)C(=O)c1ccc2c(c1)OCO2` (stereo unspecified): 107% (inactive). Next, `COc1ccc(N(CC(=O)NC2CCCCC2)C(=O)CNC(=O)c2ccco2)c(OC)c1`: 113% (inactive).

Regarding `COc1ccc(C(C)=O)cc1CN1C(=O)NC2(CCCCC2C)C1=O` (stereo unspecified), the coactivator binding (% of control) was 128% (inactive). For `CCN1C(=O)/C(=C\N2CCN(c3cccc(Cl)c3)CC2)SC1=S`, the coactivator binding (% of control) is 413% [fluorescence artefact?] (active). The figure for `Cc1cc(C)c2c(n1)nn1c(N3CCN(c4cccc(Cl)c4)CC3)cc(C)nc21` is 169% (inactive); for `CC(=O)Oc1ccc(NC(=O)CCC2CCCCC2)c(C(=O)O)c1` it is 105% (inactive). With `C#CCN(N(C)c1ncc(C(F)(F)F)cc1Cl)S(=O)(=O)c1ccc2ccccc2c1`, the coactivator binding (% of control) is 165% (inactive). Next, `CCOc1ccccc1C1C(C(=O)OC)=CN(C)C=C1C(=O)OC`: 93.7% (inactive); `CCOc1ccc(S(=O)(=O)NCC2CCCO2)cc1` (stereo unspecified): 97.5% (inactive). The figure for `CCOC(=O)c1c(N=CN(C)C)c(C#N)c2n1CCCC2` is 111% (inactive); for `O=S(=O)(NCCc1ccccc1)c1ccccc1` it is 245% [fluorescence artefact?] (active); for `Cc1cc(NC(=O)CCC(=O)N(CC(=O)NCC2CCCO2)c2ccccc2C)no1` (stereo unspecified) it is 101% (inactive).

As for `CC(=O)c1cccc(NC(=O)C2CCCN2S(=O)(=O)c2cccc3nsnc23)c1` (stereo unspecified), the coactivator binding (% of control) was 87.3% (inactive).

As for `Cc1cccc(-n2ncc3c(N4CCc5ccccc54)ncnc32)c1`, the coactivator binding (% of control) was 137% (inactive).

For the compound `CCOc1ccc(CNC(=O)C2CCC(=O)N2C2CCCC2)cc1OC` (stereo unspecified), the coactivator binding (% of control) is 131% (inactive). Turning to `COc1ccc(OC)c(C(=O)CSc2nnc(-c3cccs3)o2)c1`, the coactivator binding (% of control) was 125% (inactive). `O=C(NCCc1ccc(Cl)cc1)C1CC(=O)N(C2CCCCC2)C1` (stereo unspecified): the coactivator binding (% of control) is 133% (inactive).

In the case of `O=S(=O)(NCCNS(=O)(=O)c1ccccc1)c1ccccc1`, the coactivator binding (% of control) is 108% (inactive).

On to `C/C(O)=C\c1nc(=O)c2c(C)cc(C)nc2n1-c1ccccc1`, for which the coactivator binding (% of control) is 297% [fluorescence artefact?] (active). Turning to `COc1ccc(-n2c(C)cc(C(=O)CSc3nnc(-c4cccs4)o3)c2C)cc1`, the coactivator binding (% of control) is 201% (active).

With `CCCCCCC12CCC(C(=O)O)(CC1)CC2`, the coactivator binding (% of control) is 104% (inactive).

On to `CCN1CCN(Cc2c(O)ccc3c(=O)c(-c4ccc(OC)c(OC)c4)c(C(F)(F)F)oc23)CC1`, for which the coactivator binding (% of control) was 109% (inactive). Next, `CCN(CC)C(=O)CSc1nnc(-c2cccc(OC)c2)o1`: 105% (inactive).

On to `CC1CCC(NC(=O)c2ccc(N3CCCC3=O)cc2)CC1` (stereo unspecified), for which the coactivator binding (% of control) was 143% (inactive). As for `COCCn1c(SCc2nc3cc(OC)c(OC)cc3c(=O)[nH]2)nnc1-c1ccncc1`, the coactivator binding (% of control) is 112% (inactive). As to `O=C(CN1CCCCC1)N1c2ccccc2Sc2ccc(C(F)(F)F)cc21`, the coactivator binding (% of control) is 113% (inactive). Consider `Cc1cccc2cc(C#N)c(N3CCCC3)nc12`, for which the coactivator binding (% of control) is 109% (inactive). The figure for `CCOc1cc(C2C(C(=O)OC)=CN(C3CCCC3)C=C2C(=O)OC)cc(Br)c1O` is 210% [fluorescence artefact?] (active); for `CC(C)c1nc(-c2ccccn2)no1` it is 105% (inactive). The figure for `COc1cc(OC)c(NC(=O)c2ccc(Br)o2)cc1Cl` is 112% (inactive).

Consider `Fc1ccc(-c2nnc3sc(-c4ccc5c(c4)OCO5)nn23)cc1`, for which the coactivator binding (% of control) was 258% (active). The figure for `COCCNC(=O)COc1ccccc1C` is 118% (inactive). Next, `CCN1CCN(c2ncnc3c2oc2nc(C)c4c(c23)CC(C)(C)OC4)CC1`: 95.8% (inactive).

For the compound `CCn1c(Cc2ccccc2)nnc1SCC(=O)Nc1ccccc1`, the coactivator binding (% of control) is 122% (inactive). The figure for `Cc1cc(C)nc(-n2nc(C)cc2NC(=O)c2ccc(Br)o2)n1` is 427% (active); for `CCOCCCNC(=O)C(NC(=O)c1ccc(=O)[nH]c1)c1ccc(C)cc1` (stereo unspecified) it is 107% (inactive). Next, `CCc1ccc(CNC(=O)C2CC(=O)N(CCc3ccc(C)cc3)C2)cc1` (stereo unspecified): 115% (inactive).

Values taken from PubChem BioAssay AID639 (Emory University Molecular Libraries Screening Center, 2007).
